Bioassay records: PubChem, several laboratories
DAT uptake mod = modulates human dopamine transporter uptake under cocaine; LLC-PK1 hDAT cells, [14C]-dopamine uptake with cocaine IC80; actives deviate in either direction; Q01959; B-score at 10 µM; AID 449768; 110,000 compounds, 1.3% hits;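 active = Z score or B-score, a plate-position-corrected score, falls beyond the plate's 99.7% confidence bounds, in either direction; inactive = both scores lie inside the 99.7% bounds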;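 also: scored against the spread of the other compound wells on the same plate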
TNAP act DEA = human TNAP activation, intermediate phosphate acceptor | purified TNAP, CDP-star luminescence, 100 mM DEA, 30 min; stronger effect = higher value; scale: 0 levamisole-inhibited, 1 vehicle-only enzyme | activation factor at 20 µM | 64,000 tested, under 10 active;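 active = activation factor of at least 2 at 20 µM, relative to controls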
Cav3 T inh = blocks human Cav3.2 T-type calcium channel. O95180. Cav3.2-expressing cells, Fluo-4 calcium fluorescence FDSS; stronger effect = lower value. B-score at 10 µM. 100,000 compounds, 4% hits. AID 449739;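 active = single-dose well whose peak fluorescence ratio is a statistical outlier from its plate by either plate-standardised score or position-corrected B-score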
PostGolgi ctrl = yeast control strain growth, post-Golgi counter-screen | efflux-deficient yeast background strain, growth absorbance A615, 16 h | inhibition, % at 10 µM | 98,000 compounds, 5% hits | AID 738
PostGolgi yeast = growth inhibition of a yeast mutant, post-Golgi transport screen. 98,000 compounds, 0.9% hits. post-Golgi transport phenotypic cell assay. inhibition, % at 10 µM. AID 739;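 also: yeast cells grown in 1536-well plates; yeast grown about 18 h at 30C before absorbance read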
Smad3 inh = inhibitors of human Smad3 transcription factor binding; P84022; TR-FRET Smad3/Dy647-FoxH1 peptide binding, europium anti-His; inhibition, % at 25 µM; 88,000 compounds, 0.29% hits;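 active = compounds that reduce the energy-transfer binding signal between the protein and its labelled peptide by more than half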;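 also: 0% = Smad3 plus labelled peptide maximal FRET and 100% = peptide-only background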
Target sequence (P84022 whole entry, looked up): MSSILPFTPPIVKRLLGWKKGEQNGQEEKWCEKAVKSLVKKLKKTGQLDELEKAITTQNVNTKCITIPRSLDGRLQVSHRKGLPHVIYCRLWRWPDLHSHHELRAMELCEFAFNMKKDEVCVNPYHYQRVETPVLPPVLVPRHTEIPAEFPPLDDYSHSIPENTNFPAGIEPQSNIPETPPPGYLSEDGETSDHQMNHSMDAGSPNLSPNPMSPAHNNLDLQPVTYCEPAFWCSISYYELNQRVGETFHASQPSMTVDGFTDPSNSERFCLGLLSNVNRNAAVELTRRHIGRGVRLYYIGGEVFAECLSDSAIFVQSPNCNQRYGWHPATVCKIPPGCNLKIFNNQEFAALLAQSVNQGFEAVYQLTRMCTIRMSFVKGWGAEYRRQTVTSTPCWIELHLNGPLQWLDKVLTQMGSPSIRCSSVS
An asterisk follows results filed as active; [ ] = remark or other dose. Hits are enriched below; roughly 8.7% of the tested compounds scored in any of these assays. Rule as the data show it, unless noted: active = inhibition above about 30%; inactive = the rest.

Screening Fc1ccccc1Nc1nc2ccccc2n2nnnc12 returned DAT uptake mod -0.77, Cav3 T inh -0.81, PostGolgi ctrl 51* and PostGolgi yeast 3.
Screening Cc1ccc(-c2ccc(/C=C(\C#N)C(=O)Nc3cc(C)nn3-c3ccccc3)o2)cc1 returned DAT uptake mod 0.04, Cav3 T inh -6.6*, PostGolgi ctrl 8 and PostGolgi yeast 1.
CCN(CC)c1ccc(Nc2nc(N3CCOCC3)c3ccccc3n2)cc1 was read as DAT uptake mod -0.021, Cav3 T inh -2.6, PostGolgi ctrl 13, PostGolgi yeast 2 and Smad3 inh -1.
For O=S1(=O)C=C(Sc2nc3ccccc3s2)c2ccccc21 the results were DAT uptake mod -0.63, TNAP act DEA 0.9, Cav3 T inh 1.7, PostGolgi ctrl 31*, PostGolgi yeast 89* and Smad3 inh 5.
For CCCNC(=O)C1(CC2CC(c3ccccc3)=NO2)CCN(C(=O)OC(C)(C)C)CC1 (configuration not stated) the results were DAT uptake mod 1.2 and Cav3 T inh 0.2.
Screening Cc1ccc(S(=O)(=O)N2CCN(Cc3nc4ccccc4n3C)CC2)cc1 returned DAT uptake mod 0.34, TNAP act DEA 1, Cav3 T inh -0.58, PostGolgi ctrl 9, PostGolgi yeast -5 and Smad3 inh -2.
Cc1cc(/C([O-])=C(/C(=S)Nc2ccccc2)[n+]2ccccc2)c(C)n1-c1ccccc1 was read as DAT uptake mod 1, Cav3 T inh -1, PostGolgi ctrl 19 and PostGolgi yeast -4.
Nc1cc(=O)nc(SCC(=O)NC2CCCCC2)n1-c1ccccc1 was read as DAT uptake mod 0.65, TNAP act DEA 0.9, Cav3 T inh 0.37, PostGolgi ctrl 6, PostGolgi yeast 3 and Smad3 inh -2.
For O=[N+]([O-])c1ccc(-c2cnc(SCc3ccccc3Cl)[nH]2)cc1 the results were DAT uptake mod 1.6, Cav3 T inh -1.8, PostGolgi ctrl 42* and PostGolgi yeast 4.
O=C(Nc1ccccc1N1CCCC1)c1cc2ccccc2o1 was read as TNAP act DEA 0.8, PostGolgi ctrl 39*, PostGolgi yeast -11 and Smad3 inh -1.
Screening Cc1nn(Cc2ccc(Cl)c(Cl)c2)c(C)c1NC(=O)c1cc(-c2ccco2)on1 returned DAT uptake mod -0.029, TNAP act DEA 1, Cav3 T inh -5.7*, PostGolgi ctrl 11, PostGolgi yeast 5 and Smad3 inh 10.
Cc1cc2cc(CNC(=O)NC3CCCCC3)ccc2n1C was read as DAT uptake mod -0.0047, Cav3 T inh 1, PostGolgi ctrl 12, PostGolgi yeast -2 and Smad3 inh 2.
`O=C(c1ccc(COc2ccccc2Cl)o1)N1CCN(Cc2ccc3c(c2)OCO3)CC1` gave DAT uptake mod 0.85, TNAP act DEA 0.9, Cav3 T inh -4.9*, PostGolgi ctrl 27, PostGolgi yeast -5 and Smad3 inh -20.
Cc1cc(=O)n(C)c(=O)n1CCCCCN1CCCC1 was read as DAT uptake mod -0.21, TNAP act DEA 0.9, Cav3 T inh -0.12, PostGolgi ctrl 0, PostGolgi yeast -1 and Smad3 inh 19.
For O=C(NC1CCS(=O)(=O)C1)OC1CCCCC1 (configuration not stated) the results were DAT uptake mod -0.3, TNAP act DEA 0.9, Cav3 T inh -2.3, PostGolgi ctrl 10, PostGolgi yeast 8 and Smad3 inh 6.
For CCN(CC)C(=O)c1sc2nc(N3CCOCC3)c3c(c2c1N)CCCC3 the results were DAT uptake mod 3*, Cav3 T inh -1.2, PostGolgi ctrl 10, PostGolgi yeast -3 and Smad3 inh 9.
`O=C(Nc1ccccc1F)N(CCCN1CCOCC1)Cc1cc2cc3c(cc2[nH]c1=O)OCCO3` gave DAT uptake mod -0.19, TNAP act DEA 0.9, Cav3 T inh 0.43, PostGolgi ctrl 0, PostGolgi yeast -1 and Smad3 inh 5.
`O=C(CCN1C(=O)c2ccccc2S1(=O)=O)N1CCN(c2ccccc2)CC1` gave DAT uptake mod -0.66, TNAP act DEA 1, Cav3 T inh 2, PostGolgi ctrl 13, PostGolgi yeast 4 and Smad3 inh -7.
CCCOc1ccc(C(=O)NNC(=S)NC(=O)c2cc(-c3ccc(Cl)cc3)nc3ccccc23)cc1 was read as DAT uptake mod -0.73, Cav3 T inh -6.7*, PostGolgi ctrl 10 and PostGolgi yeast -2.
`COc1cccc(C(=O)Nc2nnc(-c3ccc(Cl)cc3)o2)c1` gave DAT uptake mod -0.034, TNAP act DEA 0.9 and Cav3 T inh -5.4*.
Screening Cc1ccc(-c2nnc(N3CCN(C(=O)COc4ccccc4)CC3)c3ccccc23)cc1 returned DAT uptake mod 2.1, Cav3 T inh -7.4*, PostGolgi ctrl 50*, PostGolgi yeast -1 and Smad3 inh 14.
`O=S(=O)(c1cccc(-c2csc(-c3cccnc3)n2)c1)N1CCCCC1` gave DAT uptake mod 0.68, TNAP act DEA 0.8, Cav3 T inh -1.2, PostGolgi ctrl 32*, PostGolgi yeast -2 and Smad3 inh 9.
For COc1ccc(/C=C/C(=O)NC(=S)NNC(=O)c2ccco2)cc1 the results were DAT uptake mod 0.023, Cav3 T inh -5.3* and Smad3 inh 15.
`CCc1ccc(N(C(=O)c2csnn2)C(C(=O)NC(C)(C)C)c2ccncc2)cc1` (configuration not stated) gave DAT uptake mod 1, Cav3 T inh 0.37, PostGolgi ctrl -2 and PostGolgi yeast 35*.
`COc1ccc(C2(CN(C(C)=O)C(C)=O)CCCC2)cc1OC` gave DAT uptake mod 0.081, TNAP act DEA 0.9, Cav3 T inh 0.5, PostGolgi ctrl 39*, PostGolgi yeast 1 and Smad3 inh 1.
For CS(=O)(=O)N1CCN(c2nc(-c3ccc(F)cc3)cs2)CC1 the results were DAT uptake mod -0.014, TNAP act DEA 1, Cav3 T inh 0.39, PostGolgi ctrl 11, PostGolgi yeast -5 and Smad3 inh -1.
`C#CCNC(=O)C1=C[C@@H](C2CC2)[C@H](CCCO)[C@@H](OCC)O1` gave DAT uptake mod -0.16 and Cav3 T inh 0.62.
O=C(C1CCC1)N1CCc2cc(S(=O)(=O)NCc3ccccn3)ccc21 was read as DAT uptake mod 1.3, Cav3 T inh 0.89, PostGolgi ctrl 2, PostGolgi yeast -4 and Smad3 inh 1.
For O=C(NCCc1ccc(Cl)cc1)C1CCN(S(=O)(=O)c2cccc3nonc23)CC1 the results were DAT uptake mod -2.2*, TNAP act DEA 0.8, PostGolgi ctrl -1, PostGolgi yeast -9 and Smad3 inh 0.
For Cc1cc(C)nc(N/N=C/c2ccco2)n1 the results were DAT uptake mod -1.7, Cav3 T inh -2.4, PostGolgi ctrl -2, PostGolgi yeast 0 and Smad3 inh -8.
